Assay outcomes from PubChem BioAssay.
RGS7-Gao: human RGS7-Galphao interaction regulation; P09471; Multiplexed bead flow cytometry, RGS7-Galphao binding; actives lie on both sides; binding response (% of control), % at 10 µM; hit rate 0.35% among 220,000; in the data active = binding response below about 49% or above about 150%; inconclusive = no clear call, values can overlap the other calls; inactive = in between;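 note: fluorescent Galphao held in activated GDP-AlF4 state binding bead-coupled RGS7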
Avidin bead fluor: compound fluoresces at 488/530 nm on avidin beads; hit rate 0.38% among 220,000; fluorescence (KMESF) at 10 µM; AID 1775; compound fluorescence 488/530 nm, flow cytometry; stronger effect = higher value; in the data active = fluorescence above about 47
RGS16-Gao HTS: modulates binding between human RGS16 and Galphao. O15492+P09471. bead-based flow cytometry RGS16-Galphao binding, fluorescence; actives lie on both sides. binding response (% of control), % at 10 µM. hit rate 0.38% among 220,000. AID 1441;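 note: Galphao activated by GDP with aluminum fluoride before binding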
RGS8-Gao: human RGS8-Galphao interaction regulation; P09471; multiplexed bead flow cytometry, RGS8-Galphao binding; actives lie on both sides; AID 1423; hit rate 0.34% among 220,000; response (percent of control binding), % at 10 µM; in the data active = response below about 60% or above about 140%; inactive = in between;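 note: Galphao activated as the GDP aluminium fluoride complex binding bead-coupled RGS8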
GSH fluor: GSH bead compound fluorescence profile. hit rate 0.25% among 190,000. GSH beads flow cytometry, compound fluorescence 488/530 nm; stronger effect = higher value. fluorescence (KMESF) at 10 µM. AID 1776; in the data active = fluorescence above about 89;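 note: glutathione beads carrying GST-tagged Bcl family fusion proteins plus one bare bead set; values are compound well signal with DMSO vehicle wells as background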
RGS4-Gao reg: human RGS4-Galphao interaction regulation. Multiplexed bead flow cytometry, RGS4-Galphao binding; actives lie on both sides. P09471. hit rate 0.33% among 220,000. binding response (% of control), % at 10 µM; in the data active = binding response below about 49% or above about 150%; inactive = in between;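 note: fluorescent Galphao activated with aluminum fluoride binding bead-coupled RGS4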
RGS-Gao: regulators of human RGS4-Galphao interaction. shares compounds with RGS16-Gao HTS. multiplexed bead flow cytometry, RGS–Galpha-o binding. RGS4–Galpha-o binding response, % at 10 µM. hit rate 99% among 1,600. AID 1504;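 note: fluorescently labeled Galpha-o bound to GDP with aluminium fluoride binding biotinylated RGS beads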
Target sequence (P09471 whole entry, looked up): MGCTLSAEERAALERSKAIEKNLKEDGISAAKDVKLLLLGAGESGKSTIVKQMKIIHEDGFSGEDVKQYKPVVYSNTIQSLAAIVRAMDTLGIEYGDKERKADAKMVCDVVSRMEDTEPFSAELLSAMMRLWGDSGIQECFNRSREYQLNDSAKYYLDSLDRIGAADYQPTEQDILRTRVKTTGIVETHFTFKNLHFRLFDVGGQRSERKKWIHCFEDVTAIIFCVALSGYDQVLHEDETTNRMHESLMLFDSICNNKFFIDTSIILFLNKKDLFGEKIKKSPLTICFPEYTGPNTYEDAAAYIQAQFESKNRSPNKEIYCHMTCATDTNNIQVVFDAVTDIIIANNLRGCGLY
Target sequence (P49798 whole entry, looked up): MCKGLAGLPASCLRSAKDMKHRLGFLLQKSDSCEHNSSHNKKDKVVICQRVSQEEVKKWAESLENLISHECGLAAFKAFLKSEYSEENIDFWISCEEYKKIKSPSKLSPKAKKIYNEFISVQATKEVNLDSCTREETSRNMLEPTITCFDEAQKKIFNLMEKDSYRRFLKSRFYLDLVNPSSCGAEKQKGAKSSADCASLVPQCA
Avidin counter: counter-screen: compounds disrupting biotin binding to avidin beads | streptavidin beads, fluorescein-biotin binding, flow cytometry | shares compounds with RGS16-Gao HTS | inhibition, % at 10 µM | 1,700 tested, under 10 active | AID 1783;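 active = inhibition above 50%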;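 note: median green fluorescence of gated singlet beads compared with DMSO control wells; 0% = DMSO wells and 100% = complete loss of bead fluorescence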
RGS8-Gao single: confirmation of regulators of human RGS8-Galphao interaction; shares compounds with RGS16-Gao HTS; bead-based flow cytometry RGS8-Galphao binding, fluorescence; actives lie on both sides; binding response (% of control), % at 10 µM; hit rate 3% among 1,700; AID 1836; in the data active = binding response below about 72% or above about 130%; inactive = in between;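 note: Galphao activated as GDP AlF4 complex before binding bead RGS8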
RGS7-Gao single: confirmation of regulators of human RGS7-Galphao interaction. hit rate 7.8% among 1,700. bead-based flow cytometry RGS7-Galphao binding; actives lie on both sides. shares compounds with RGS16-Gao HTS. AID 1837. response (percent of control binding), % at 10 µM; in the data active = response below about 75% or above about 130%; inactive = in between;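 note: fluorescent Galphao activated with GDP and aluminum fluoride binding bead-coupled RGS7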
RGS16-Gao single: confirmation of regulators of human RGS16-Galphao interaction. shares compounds with RGS16-Gao HTS. bead-based flow cytometry, RGS16-Galphao binding; actives lie on both sides. response (% of control binding), % at 10 µM. hit rate 4% among 1,700. AID 1838; in the data active = response below about 74% or above about 130%; inactive = in between;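 note: Galphao activated as the GDP aluminium fluoride complex binding bead-coupled RGS16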
RGS4-Gao single: RGS4-Galphao interaction regulation, single point confirmation. shares compounds with RGS16-Gao HTS. hit rate 4% among 1,700. binding response (% of control), % at 10 µM. RGS4-Galphao binding, multiplexed bead flow cytometry; actives lie on both sides. AID 1840; in the data active = binding response below about 74% or above about 130%; inactive = in between
RGS19-Gao conf: confirmation of regulators of human RGS19-Galphao interaction; bead-based flow cytometry RGS19-Galphao binding; actives lie on both sides; AID 1841; hit rate 5% among 1,700; shares compounds with RGS16-Gao HTS; response (percent of control binding), % at 10 µM; in the data active = response below about 50% or above about 160%; inactive = in between;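 note: 100% = no compound control and 0% = blank background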
* hit, by the source's call; ? = inconclusive; . = no result given; [ ] = another dose, or the depositor's remark. Hits are enriched below; roughly 1.2% of the tested compounds scored in any of these assays. Unless noted, the rule behind the calls is not given here.

SMILES	RGS7-Gao	Avidin bead fluor	RGS16-Gao HTS	RGS8-Gao	GSH fluor	RGS4-Gao reg	Avidin counter	RGS8-Gao single	RGS7-Gao single	RGS16-Gao single	RGS4-Gao single	RGS19-Gao conf	others
CC(=O)NC1C2CN3CCN(C2)CC1(Cc1ccccc1)C3 (configuration not stated)	100.0	11	101.4	101.9	22	98.1	.	.	.	.	.	.
Cc1ccc(C(CCN(Cc2ccccc2)C(=O)c2ccco2)c2ccco2)cc1 (configuration not stated)	95.8	11	103.5	101.4	6	96.3	.	.	.	.	.	.
O=C(Nc1ccc(S(=O)(=O)N2CCOCC2)cc1)c1ccc(Cl)cc1	?	20	98.8	98.5	.	98.4	.	.	.	.	.	.
CCCc1cc(=O)oc2c3c(c4c(c12)OC(C)(C)C=C4)OC(C)C(C)C3O (configuration not stated)	?	0	-5.8*	10.2*	.	-6.7*	-1.8	107.2	110.7	108.3	110.0	112.4
Cc1ccc(CNC(=O)CSc2nc3ccsc3c(=O)n2NC(=O)c2ccccc2)cc1	95.8	5	99.7	98.3	13	98.7	.	.	.	.	.	.
Cc1cc(C)nc(NNC(=O)NC2CCCCC2)n1	-8.8*	-2	-20.2*	2.4*	14	-11.3*	-0.1	113.1	118.6	119.0	112.4	107.2
O=C(CNC(=O)c1cccs1)N/N=C/c1c[nH]c2ccccc12	2.4*	-1	-4.2*	6.0*	8	2.8*	0.4	105.4	100.0	108.6	102.6	94.4
CCOc1ccc(NC(=S)N(C)C)cc1	?	3	102.7	99.3	.	100.0	.	.	.	.	.	.
O=S(=O)(N/N=C/c1ccccc1F)c1ccccc1	?	0	11.2*	14.0*	14	22.3*	0.5	99.0	98.3	95.2	97.8	93.5
O=[N+]([O-])c1ccc(Sc2cccc[n+]2[O-])c2nonc12	?	4	3.0*	36.0*	.	83.9	-2.5	52.1*	80.6	26.4*	76.6	21.2*	RGS-Gao=83.9*
CC(=O)CCC(=O)OCC(=O)c1ccc(C(F)(F)F)cc1	?	6	94.6	99.4	.	94.0	.	.	.	.	.	.
O=S(=O)(N/N=C/c1ccc(F)cc1)c1ccccc1	102.0	6	104.1	103.0	13	98.0	.	.	.	.	.	.
COc1ccc(C)c2sc(NC(=O)C3=COCCO3)nc12	312.9*[activator]	175*	108.8	84.2	25	132.4	.	.	.	.	.	.	RGS-Gao=132.4*
O=C(Cc1ccccc1)NS(=O)(=O)c1ccc(N=NN2CCOCC2)cc1	98.3	11	101.3	101.1	16	95.7	.	.	.	.	.	.
Cc1cccc(-n2ncc3c(N4CCOCC4)ncnc32)c1	62.9	3	8.8	58.9*	17	64.7	1.6	102.4	105.0	102.9	104.8	93.5	RGS-Gao=64.7*
C=CCn1c(CNC(=O)c2ccccc2F)nnc1SCC(=O)NC(C)c1ccccc1 (configuration not stated)	100.4	7	102.8	95.8	20	93.8	.	.	.	.	.	.
NNc1nc2ccc(F)cc2s1	88.6	8	0.3*	77.7	9	91.8	2.6	101.2	94.2	101.5	99.6	108.0	RGS-Gao=91.8*
COc1ccccc1N1CCN(S(=O)(=O)c2ccc3c4c(cccc24)C(=O)N3)CC1	113.8	20	116.8	108.4	14	118.2	.	.	.	.	.	.
